Data taken from PubChem BioAssay (NCI).
This is part of a sample that, as a whole, favours compounds with a hit. Of some 83,000 tested, about 20% had one in any assay.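 Cells were grown in 96-well plates and exposed to the test compound at a single concentration for 48 hours; results are reported as percent growth, with values below 10 considered active.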

How the values were obtained:
Assay in all cases: NCI-60 one-dose screen, 48 h (100 = growth as untreated, 0 = no growth, -100 = all killed)
[1] = tested on: DU-145 prostate; conditions: 10 µM unless noted
[2] = tested on: K-562 leukemia; conditions: 10 µM unless noted
[3] = tested on: MALME-3M melanoma; conditions: 10 µM unless noted
[4] = tested on: MDA-MB-231 breast; conditions: 10 µM unless noted
[5] = tested on: RXF 393 renal; conditions: 10 µM unless noted
[6] = tested on: SF-268 CNS; conditions: 10 µM unless noted
[7] = tested on: SF-295 CNS; conditions: 10 µM unless noted
[8] = tested on: SF-539 CNS; conditions: 10 µM unless noted
[9] = tested on: UACC-257 melanoma; conditions: 10 µM unless noted
[10] = tested on: M14 melanoma; conditions: 10 µM unless noted
[11] = tested on: HCT-15 colon; conditions: 10 µM unless noted
[12] = tested on: HT29 colon; conditions: 10 µM unless noted
[13] = tested on: SNB-75 CNS; conditions: 10 µM unless noted
[14] = tested on: SNB-19 CNS; conditions: 10 µM unless noted
[15] = tested on: U251 CNS; conditions: 10 µM unless noted
[16] = tested on: PC-3 prostate; conditions: 10 µM unless noted
[17] = tested on: SK-MEL-5 melanoma; conditions: 10 µM unless noted
[18] = tested on: UACC-62 melanoma; conditions: 10 µM unless noted
[19] = tested on: LOX IMVI melanoma; conditions: 10 µM
[20] = tested on: SK-MEL-28 melanoma; conditions: 10 µM unless noted

Measured: growth

Cc1ccc(N)c(S(=O)(=O)O)c1
inactive: [1] 125% | [2] 45.1% | [3] 129% | [4] 109% | [5] 108% | [6] 115% | [7] 116% | [8] 98.2% | [9] 101% | [10] 101% | [11] 103% | [12] 96.1% | [13] 75.6% | [14] 99.5% | [15] 104% | [16] 107% | [17] 98.1% | [18] 98.9% | [19] 104% | [20] 126%

COc1ccc(C(=O)C(=O)c2ccccc2)cc1
inactive: [1] 113% | [2] 111% | [3] 101% | [4] 101% | [5] 92.9% | [6] 105% | [7] 96.6% | [8] 117% | [9] 111% | [10] 106% | [11] 91.9% | [12] 107% | [13] 104% | [14] 100% | [15] 101% | [16] 104% | [17] 90.7% | [18] 99.2% | [19] 100% | [20] 110%

CCOC(=O)c1cc(Cl)c(O)c(Cl)c1
inactive: [1] 104% | [2] 121% | [3] 114% | [4] 106% | [5] 116% | [6] 97.7% | [7] 103% | [8] 106% | [9] 109% | [10] 105% | [11] 104% | [12] 103% | [13] 103% | [14] 106% | [15] 104% | [16] 101% | [17] 102% | [18] 105% | [19] 102% | [20] 106%

O=C(O)C1CCCN1C(=O)OCc1ccccc1 (stereo not given)
inactive: [1] 118% | [2] 99.1% | [3] 108% | [4] 128% | [5] 139% | [6] 107% | [7] 107% | [8] 107% | [9] 105% | [10] 99.1% | [11] 108% | [12] 97.6% | [13] 81.6% | [14] 104% | [15] 108% | [16] 108% | [17] 104% | [18] 109% | [19] 88.4% | [20] 105%

CCC(/C=C\C(C)=O)CC
inactive: [1] 111% | [2] 113% | [3] 98.4% | [4] 103% | [5] 97.8% | [6] 106% | [7] 104% | [8] 100% | [9] 94.8% | [10] 104% | [11] 101% | [12] 107% | [13] 99% | [14] 99.5% | [15] 96.6% | [16] 91.3% | [17] 102% | [18] 106% | [19] 97.4% | [20] 101%

C=CC(=O)OC1CCC(C(C)(C)CC)CC1 (stereo not given)
inactive: [1] 113% | [2] 109% | [3] 110% | [4] 106% | [5] 113% | [6] 102% | [7] 120% | [8] 105% | [9] 115% | [10] 107% | [11] 98.2% | [12] 112% | [13] 95.4% | [14] 109% | [15] 116% | [16] 104% | [17] 104% | [18] 109% | [19] 101% | [20] 110%

CC(C)N(CCCC#N)C(C)C
inactive: [1] 107% | [2] 104% | [3] 109% | [4] 102% | [5] 103% | [6] 103% | [7] 100% | [8] 97.9% | [9] 89.2% | [10] 107% | [11] 96.7% | [12] 86.6% | [13] 85.2% | [14] 90.7% | [15] 92.4% | [16] 86.7% | [17] 103% | [18] 95.2% | [19] 97.7% | [20] 95.3%

COC1OC(COC(C)=O)C(OC(C)=O)C(OC(C)=O)C1OC(C)=O (stereo not given)
inactive: [1] 111% | [2] 102% | [3] 96.9% | [4] 90% | [5] 114% | [6] 101% | [7] 90.1% | [8] 98.4% | [9] 85% | [10] 104% | [11] 97.2% | [12] 95.5% | [13] 95.7% | [14] 102% | [15] 102% | [16] 87.2% | [17] 117% | [18] 86.5% | [19] 98.5% | [20] 94.2%

Cc1ccc([N+](=O)[O-])c(C)n1
inactive: [1] 114% | [2] 114% | [3] 100% | [4] 117% | [5] 128% | [6] 98.6% | [7] 97.7% | [8] 89.5% | [9] 98.1% | [10] 110% | [11] 97.9% | [12] 108% | [13] 77.8% | [14] 105% | [15] 102% | [16] 89.7% | [17] 114% | [18] 107% | [19] 103% | [20] 99.6%

C=CCC(O)C=C (stereo not given)
inactive: [1] 111% | [2] 91.4% | [3] 80.7% | [4] 108% | [5] 107% | [6] 111% | [7] 99.6% | [8] 104% | [9] 93.5% | [10] 104% | [11] 101% | [12] 110% | [13] 99.3% | [14] 101% | [15] 102% | [16] 101% | [17] 102% | [18] 104% | [19] 97.3% | [20] 105%

Cc1ccc(C)c2c1CCC2=O
inactive: [1] 102% | [2] 133% | [3] 103% | [4] 117% | [5] 87.9% | [6] 96.8% | [7] 91.6% | [8] 95.6% | [9] 107% | [10] 95.7% | [11] 100% | [12] 105% | [13] 86.1% | [14] 93% | [15] 103% | [16] 98.6% | [17] 97.5% | [18] 99.9% | [19] 96.2% | [20] 104%

OC(CBr)CCBr (stereo not given)
inactive: [1] 110% | [2] 100% | [3] 85.6% | [4] 104% | [5] 109% | [6] 104% | [7] 94% | [8] 96.3% | [9] 87.8% | [10] 104% | [11] 97.8% | [12] 105% | [13] 73.9% | [14] 97% | [15] 93.3% | [16] 87.5% | [17] 101% | [18] 95.1% | [19] 96.1% | [20] 107%

CN(C)c1ccc2c(N(C)C)cc(N(C)C)nc2c1
inactive: [1] 93% | [2] 64.4% | [3] 98.4% | [4] 64.2% | [5] 97.7% | [6] 91.6% | [7] 65.9% | [8] 84.9% | [9] 122% | [10] 81.7% | [11] 92% | [12] 34.4% | [13] 92.5% | [14] 84.5% | [15] 90.8% | [16] 72.6% | [17] 100% | [18] 81.9% | [19] 87.7% | [20] 84.4%

CN(C)c1ccc(O)c2c1CC1CC3C(N(C)C)C(=O)C(C(N)=O)=C(O)C3(O)C(=O)C1=C2O (stereo not given)
inactive: [1] 49% | [2] 45.2% | [3] 46.8% | [4] 66.3% | [5] 46.3% | [6] 46.1% | [7] 11.8% | [8] 41.6% | [9] 48.4% | [10] 42.1% | [11] 25.4% | [12] 57.5% | [13] 55.8% | [14] 55.5% | [15] 25.7% | [16] 34.6% | [17] 25.6% | [18] 29% | [19] 29.3% | [20] 47.4%

C#CCSc1nnnn1-c1ccccc1
inactive: [1] 79.1% | [2] 86% | [3] 104% | [4] 96% | [5] 67.3% | [6] 82.5% | [7] 81.1% | [8] 80.2% | [9] 94.4% | [10] 104% | [11] 54.1% | [12] 96% | [13] 73.2% | [14] 97.5% | [15] 36.7% | [16] 89.4% | [17] 91.1% | [18] 101% | [19] 95.1% | [20] 100%

CCOC(OCC)C(=O)c1ccccc1
inactive: [1] 106% | [2] 109% | [3] 93.8% | [4] 111% | [5] 109% | [6] 99.2% | [7] 113% | [8] 88.2% | [9] 85.9% | [10] 101% | [11] 104% | [12] 92.7% | [13] 94.1% | [14] 103% | [15] 95% | [16] 85% | [17] 96.1% | [18] 111% | [19] 95.4% | [20] 104%

COc1ccc(C(=O)/C(=N/Nc2ccccc2)c2ccc(OC)cc2)cc1
inactive: [1] 115% | [2] 92.8% | [3] 109% | [4] 82.7% | [5] 92.4% | [6] 101% | [7] 101% | [8] 95.9% | [9] 111% | [10] 102% | [11] 76.1% | [12] 80.5% | [13] 97.1% | [14] 100% | [15] 92.4% | [16] 78.2% | [17] 98.1% | [18] 79.2% | [19] 92.1% | [20] 111%
